# Measurements taken from article PMC7862700, “An all-to-all approach to the identification of sequence-specific readers for epigenetic DNA modifications on cytosine”.
# What was measured:
# Assay in all cases: DAPPL (digital affinity profiling via proximity ligation, sequencing); 10 mM Tris-HCl pH 7.5, 50 mM NaCl, 1 mM DTT, 4% glycerol, room temperature, 30 min; GST-TFs on glutathione beads, 16-mer random dsDNA library, 0.1% formaldehyde crosslink after washing; high values mean tight binding
# FLI1 = target: T1, FLI1 (Homo sapiens, UniProt Q01543 1-452); conditions: protein: recombinant; tags: N-terminal GST; dsDNA, one strand shown
# T1 sequence: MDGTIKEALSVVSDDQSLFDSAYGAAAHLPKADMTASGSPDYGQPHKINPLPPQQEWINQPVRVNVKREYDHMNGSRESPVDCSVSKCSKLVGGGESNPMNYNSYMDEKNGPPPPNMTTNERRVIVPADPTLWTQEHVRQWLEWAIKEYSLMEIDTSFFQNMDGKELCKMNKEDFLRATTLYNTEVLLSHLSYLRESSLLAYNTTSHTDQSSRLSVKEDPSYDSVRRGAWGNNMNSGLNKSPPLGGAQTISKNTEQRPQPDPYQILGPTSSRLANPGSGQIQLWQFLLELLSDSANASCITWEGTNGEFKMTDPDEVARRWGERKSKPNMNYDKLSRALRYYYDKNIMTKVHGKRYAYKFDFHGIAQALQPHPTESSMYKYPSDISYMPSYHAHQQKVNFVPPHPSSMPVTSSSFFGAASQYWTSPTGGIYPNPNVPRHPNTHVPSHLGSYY
# How it was run: (§1)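 Human transcription factors fused to GST were expressed in yeast, captured on glutathione beads, given DNA barcodes and pooled with a GST-only negative control. Pools were incubated with 200 nmole of a 16-mer random double-stranded DNA library in Tris/NaCl/DTT/glycerol buffer at room temperature for 30 min. They were then washed, crosslinked with 0.1% formaldehyde, proximity-ligated (BsaI/T4 ligase, 1 h, 37 °C), PCR-amplified and sequenced on an Illumina NextSeq500. Binding signal is each 6-mer's read frequency for a factor divided by its frequency for the GST control.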
# ELK1 = target: T2, ELK1 (Homo sapiens, UniProt P19419 1-428); conditions: protein: recombinant; tags: N-terminal GST; dsDNA, one strand shown
# T2 sequence: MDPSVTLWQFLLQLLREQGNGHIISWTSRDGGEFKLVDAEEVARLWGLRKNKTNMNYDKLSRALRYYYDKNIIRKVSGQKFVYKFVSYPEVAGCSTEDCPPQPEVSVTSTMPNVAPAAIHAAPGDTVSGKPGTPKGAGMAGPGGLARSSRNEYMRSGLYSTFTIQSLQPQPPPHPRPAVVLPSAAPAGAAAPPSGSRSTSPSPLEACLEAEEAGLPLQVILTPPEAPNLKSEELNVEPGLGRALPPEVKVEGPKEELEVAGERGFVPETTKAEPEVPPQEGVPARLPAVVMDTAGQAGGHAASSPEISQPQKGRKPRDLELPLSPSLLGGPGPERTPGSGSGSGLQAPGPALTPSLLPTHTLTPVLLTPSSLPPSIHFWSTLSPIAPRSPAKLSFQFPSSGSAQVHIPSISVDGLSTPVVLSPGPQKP
# How it was run: as §1
# GABPA = target: T3, GABPA (Homo sapiens, UniProt Q06546 1-454); conditions: protein: recombinant; tags: N-terminal GST; dsDNA, one strand shown
# T3 sequence: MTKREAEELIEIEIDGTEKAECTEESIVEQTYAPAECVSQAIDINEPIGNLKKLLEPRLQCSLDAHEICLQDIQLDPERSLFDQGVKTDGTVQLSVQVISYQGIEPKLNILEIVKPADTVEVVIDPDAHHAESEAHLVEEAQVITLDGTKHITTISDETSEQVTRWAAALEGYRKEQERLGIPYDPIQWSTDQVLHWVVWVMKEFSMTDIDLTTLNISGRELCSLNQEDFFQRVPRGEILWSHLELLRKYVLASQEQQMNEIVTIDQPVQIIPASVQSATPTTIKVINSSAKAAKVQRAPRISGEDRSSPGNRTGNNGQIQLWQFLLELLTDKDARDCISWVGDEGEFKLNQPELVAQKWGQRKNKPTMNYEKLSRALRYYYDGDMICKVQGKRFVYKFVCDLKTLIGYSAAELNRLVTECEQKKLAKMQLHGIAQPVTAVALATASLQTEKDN
# How it was run: as §1
# ERG = target: T4, ERG (Homo sapiens, UniProt P11308 1-479); conditions: protein: recombinant; tags: N-terminal GST; dsDNA, one strand shown
# T4 sequence: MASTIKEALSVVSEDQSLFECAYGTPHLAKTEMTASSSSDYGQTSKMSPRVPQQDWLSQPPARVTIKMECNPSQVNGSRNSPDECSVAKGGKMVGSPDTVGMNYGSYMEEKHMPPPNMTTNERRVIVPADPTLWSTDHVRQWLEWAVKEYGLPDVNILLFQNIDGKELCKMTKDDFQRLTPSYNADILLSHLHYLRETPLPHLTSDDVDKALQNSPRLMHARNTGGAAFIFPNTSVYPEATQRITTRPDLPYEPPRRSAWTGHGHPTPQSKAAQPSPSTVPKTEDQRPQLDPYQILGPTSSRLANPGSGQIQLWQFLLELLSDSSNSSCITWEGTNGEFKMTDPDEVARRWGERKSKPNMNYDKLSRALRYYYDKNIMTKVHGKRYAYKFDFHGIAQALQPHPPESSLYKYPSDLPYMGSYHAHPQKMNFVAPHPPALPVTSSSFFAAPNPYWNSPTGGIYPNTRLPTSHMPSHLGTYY
# How it was run: as §1
# ELF1 = ELF1 (Homo sapiens, UniProt P32519 1-619); conditions: protein: recombinant; tags: N-terminal GST; dsDNA, one strand shown
# ELF1, sequence (P32519 whole entry): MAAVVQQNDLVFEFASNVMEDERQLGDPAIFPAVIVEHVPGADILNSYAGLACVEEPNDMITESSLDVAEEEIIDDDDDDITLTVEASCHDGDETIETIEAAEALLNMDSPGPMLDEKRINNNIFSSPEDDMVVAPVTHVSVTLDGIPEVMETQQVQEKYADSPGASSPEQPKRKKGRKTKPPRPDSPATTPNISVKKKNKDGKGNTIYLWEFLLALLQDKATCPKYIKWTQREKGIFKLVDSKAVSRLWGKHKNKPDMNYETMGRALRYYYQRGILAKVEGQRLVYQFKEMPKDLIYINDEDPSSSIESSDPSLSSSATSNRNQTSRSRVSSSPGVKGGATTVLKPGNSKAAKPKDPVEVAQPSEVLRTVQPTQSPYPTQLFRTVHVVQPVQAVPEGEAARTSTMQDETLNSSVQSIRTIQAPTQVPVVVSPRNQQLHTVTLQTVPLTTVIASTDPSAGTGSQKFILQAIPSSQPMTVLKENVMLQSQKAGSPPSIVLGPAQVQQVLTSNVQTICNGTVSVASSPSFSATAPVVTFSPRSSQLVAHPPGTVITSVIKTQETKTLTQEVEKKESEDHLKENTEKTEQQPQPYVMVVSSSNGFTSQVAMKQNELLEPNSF
# How it was run: as §1
# EHF = target: T5, EHF (Homo sapiens, UniProt Q9NZC4 1-300); conditions: protein: recombinant; tags: N-terminal GST; dsDNA, one strand shown
# T5 sequence: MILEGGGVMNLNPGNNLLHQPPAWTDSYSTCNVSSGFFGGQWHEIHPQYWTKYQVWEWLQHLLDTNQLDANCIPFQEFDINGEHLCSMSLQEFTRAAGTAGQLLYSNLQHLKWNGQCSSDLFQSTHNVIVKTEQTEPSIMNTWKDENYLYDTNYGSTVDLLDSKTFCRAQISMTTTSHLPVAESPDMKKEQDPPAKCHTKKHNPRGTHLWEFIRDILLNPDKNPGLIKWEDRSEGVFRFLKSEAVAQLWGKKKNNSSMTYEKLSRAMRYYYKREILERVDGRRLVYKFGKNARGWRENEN
# How it was run: as §1
# SPI1 = SPI1 (Homo sapiens, UniProt P17947 1-270); conditions: protein: recombinant; tags: N-terminal GST; dsDNA, one strand shown
# How it was run: as §1
# SPIB = SPIB (Homo sapiens, UniProt Q01892 1-262); conditions: protein: recombinant; tags: N-terminal GST; dsDNA, one strand shown
# SPIB, sequence (Q01892 whole entry): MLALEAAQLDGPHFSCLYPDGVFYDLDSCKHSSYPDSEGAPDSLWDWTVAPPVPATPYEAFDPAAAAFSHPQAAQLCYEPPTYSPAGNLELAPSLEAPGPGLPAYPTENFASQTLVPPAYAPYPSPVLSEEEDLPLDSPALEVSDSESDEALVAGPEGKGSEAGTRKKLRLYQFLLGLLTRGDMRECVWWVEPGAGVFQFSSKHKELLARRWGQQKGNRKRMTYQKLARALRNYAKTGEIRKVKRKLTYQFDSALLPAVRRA
# How it was run: as §1
# ELK3 = target: T6, ELK3 (Homo sapiens, UniProt P41970 1-407); conditions: protein: recombinant; tags: N-terminal GST; dsDNA, one strand shown
# T6 sequence: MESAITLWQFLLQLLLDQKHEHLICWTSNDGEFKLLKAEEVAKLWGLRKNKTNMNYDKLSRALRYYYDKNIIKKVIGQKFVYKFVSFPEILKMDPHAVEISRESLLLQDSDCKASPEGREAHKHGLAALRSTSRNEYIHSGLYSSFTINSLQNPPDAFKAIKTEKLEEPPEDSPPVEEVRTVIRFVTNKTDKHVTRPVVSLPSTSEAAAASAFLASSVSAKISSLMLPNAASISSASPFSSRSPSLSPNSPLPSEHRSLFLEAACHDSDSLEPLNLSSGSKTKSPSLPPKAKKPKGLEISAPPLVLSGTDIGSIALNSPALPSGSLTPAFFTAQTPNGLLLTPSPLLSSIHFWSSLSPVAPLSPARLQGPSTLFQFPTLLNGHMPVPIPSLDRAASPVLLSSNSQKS
# How it was run: as §1
# FEV = target: T7, FEV (Homo sapiens, UniProt Q99581 1-238); conditions: protein: recombinant; tags: N-terminal GST; dsDNA, one strand shown
# T7 sequence: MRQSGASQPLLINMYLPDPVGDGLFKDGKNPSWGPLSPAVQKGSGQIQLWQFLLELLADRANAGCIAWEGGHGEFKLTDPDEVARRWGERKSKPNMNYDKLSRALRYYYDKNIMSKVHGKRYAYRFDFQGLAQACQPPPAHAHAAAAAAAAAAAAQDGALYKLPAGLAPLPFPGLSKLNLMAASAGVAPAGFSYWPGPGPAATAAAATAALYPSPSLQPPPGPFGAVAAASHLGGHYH
# How it was run: as §1
# ETV5 = ETV5 (Homo sapiens, UniProt P41161 1-510); conditions: protein: recombinant; tags: N-terminal GST; dsDNA, one strand shown
# ETV5, sequence (P41161 whole entry): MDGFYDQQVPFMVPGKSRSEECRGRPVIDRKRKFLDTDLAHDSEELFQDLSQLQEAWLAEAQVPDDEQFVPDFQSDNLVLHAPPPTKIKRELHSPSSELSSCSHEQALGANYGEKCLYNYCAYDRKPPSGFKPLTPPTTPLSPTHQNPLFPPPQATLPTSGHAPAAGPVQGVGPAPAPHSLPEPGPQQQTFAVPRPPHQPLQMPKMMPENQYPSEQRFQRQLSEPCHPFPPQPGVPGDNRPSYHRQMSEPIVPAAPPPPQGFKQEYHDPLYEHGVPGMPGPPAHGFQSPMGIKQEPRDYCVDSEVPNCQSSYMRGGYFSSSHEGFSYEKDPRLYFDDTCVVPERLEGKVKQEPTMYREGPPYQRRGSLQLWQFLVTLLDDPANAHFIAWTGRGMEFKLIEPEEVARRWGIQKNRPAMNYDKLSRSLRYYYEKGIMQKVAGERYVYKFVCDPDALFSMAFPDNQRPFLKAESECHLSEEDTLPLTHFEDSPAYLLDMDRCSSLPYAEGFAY
# How it was run: as §1
# HSF1 = HSF1 (Homo sapiens, UniProt Q00613 1-529); conditions: protein: recombinant; tags: N-terminal GST; chain copies: 3; dsDNA, one strand shown
# HSF1, sequence (Q00613 whole entry): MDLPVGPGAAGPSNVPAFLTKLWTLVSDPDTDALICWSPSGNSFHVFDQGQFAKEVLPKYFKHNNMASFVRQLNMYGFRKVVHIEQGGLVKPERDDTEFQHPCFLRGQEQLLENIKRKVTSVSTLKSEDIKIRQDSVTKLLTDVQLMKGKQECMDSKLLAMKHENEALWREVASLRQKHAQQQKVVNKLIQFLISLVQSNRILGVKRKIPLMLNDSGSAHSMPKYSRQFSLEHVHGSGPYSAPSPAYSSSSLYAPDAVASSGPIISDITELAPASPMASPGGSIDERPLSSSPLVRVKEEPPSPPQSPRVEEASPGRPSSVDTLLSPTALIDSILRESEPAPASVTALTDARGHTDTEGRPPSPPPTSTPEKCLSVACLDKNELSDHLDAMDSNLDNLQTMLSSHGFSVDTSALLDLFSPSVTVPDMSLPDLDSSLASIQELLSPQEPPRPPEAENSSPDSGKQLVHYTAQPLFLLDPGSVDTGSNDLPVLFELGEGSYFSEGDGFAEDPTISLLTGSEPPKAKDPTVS
# How it was run: as §1
# SPIC = target: T8, SPIC (Homo sapiens, UniProt Q8N5J4 1-248); conditions: protein: recombinant; tags: N-terminal GST; dsDNA, one strand shown
# T8 sequence: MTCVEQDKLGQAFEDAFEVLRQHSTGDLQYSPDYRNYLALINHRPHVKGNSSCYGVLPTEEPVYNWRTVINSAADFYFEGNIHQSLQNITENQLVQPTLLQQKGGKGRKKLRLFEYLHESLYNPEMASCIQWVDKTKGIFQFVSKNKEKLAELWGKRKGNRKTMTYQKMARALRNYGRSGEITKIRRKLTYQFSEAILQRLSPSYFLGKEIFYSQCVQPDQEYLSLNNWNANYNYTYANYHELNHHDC
# How it was run: as §1
# ELF4 = ELF4 (Homo sapiens, UniProt Q99607 1-663); conditions: protein: recombinant; tags: N-terminal GST; dsDNA, one strand shown
# ELF4, sequence (Q99607 whole entry): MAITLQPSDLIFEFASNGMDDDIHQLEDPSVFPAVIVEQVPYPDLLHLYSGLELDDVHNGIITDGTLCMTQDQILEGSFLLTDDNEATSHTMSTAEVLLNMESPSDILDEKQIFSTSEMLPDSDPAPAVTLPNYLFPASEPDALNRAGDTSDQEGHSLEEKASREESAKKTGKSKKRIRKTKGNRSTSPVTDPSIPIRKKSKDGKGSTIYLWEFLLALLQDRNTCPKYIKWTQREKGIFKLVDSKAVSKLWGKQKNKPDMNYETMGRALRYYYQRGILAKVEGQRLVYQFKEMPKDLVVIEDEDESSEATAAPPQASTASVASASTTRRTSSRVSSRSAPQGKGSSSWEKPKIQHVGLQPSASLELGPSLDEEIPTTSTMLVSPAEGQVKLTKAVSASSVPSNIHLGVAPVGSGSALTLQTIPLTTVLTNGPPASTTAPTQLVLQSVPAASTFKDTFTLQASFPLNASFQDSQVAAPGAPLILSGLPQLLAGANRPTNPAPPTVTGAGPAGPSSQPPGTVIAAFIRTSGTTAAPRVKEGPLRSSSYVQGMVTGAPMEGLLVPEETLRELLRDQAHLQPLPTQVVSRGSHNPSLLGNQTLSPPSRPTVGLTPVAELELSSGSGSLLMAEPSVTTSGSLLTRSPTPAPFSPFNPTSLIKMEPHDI
# How it was run: as §1
# ELK4 = target: T9, ELK4 (Homo sapiens, UniProt P28324-2 1-405); conditions: protein: recombinant; tags: N-terminal GST; dsDNA, one strand shown
# T9 sequence: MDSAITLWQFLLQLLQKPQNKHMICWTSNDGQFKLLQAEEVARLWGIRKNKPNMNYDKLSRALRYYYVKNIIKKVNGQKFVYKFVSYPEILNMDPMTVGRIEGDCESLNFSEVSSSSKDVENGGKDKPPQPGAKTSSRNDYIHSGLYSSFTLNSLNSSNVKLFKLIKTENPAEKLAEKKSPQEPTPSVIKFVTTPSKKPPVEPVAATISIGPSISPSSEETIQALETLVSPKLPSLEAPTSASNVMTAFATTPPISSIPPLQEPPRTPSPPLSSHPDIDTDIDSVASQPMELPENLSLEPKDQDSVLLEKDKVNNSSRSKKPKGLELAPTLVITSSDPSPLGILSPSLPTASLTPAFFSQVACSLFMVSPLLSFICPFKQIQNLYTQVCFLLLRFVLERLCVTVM
# How it was run: as §1
# ETV2 = target: T10, ETV2 (Homo sapiens, UniProt O00321 1-342); conditions: protein: recombinant; tags: N-terminal GST; dsDNA, one strand shown
# T10 sequence: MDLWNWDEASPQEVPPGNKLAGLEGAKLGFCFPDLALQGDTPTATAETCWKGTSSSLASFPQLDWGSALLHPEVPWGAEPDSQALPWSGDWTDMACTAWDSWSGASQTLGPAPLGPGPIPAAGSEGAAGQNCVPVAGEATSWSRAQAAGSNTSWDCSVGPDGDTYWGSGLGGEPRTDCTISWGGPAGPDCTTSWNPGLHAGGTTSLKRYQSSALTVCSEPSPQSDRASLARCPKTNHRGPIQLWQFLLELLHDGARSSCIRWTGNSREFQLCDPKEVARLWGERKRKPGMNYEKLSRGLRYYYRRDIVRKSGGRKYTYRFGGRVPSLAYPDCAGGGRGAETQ
# How it was run: as §1
# ELF3 = target: T11, ELF3 (Homo sapiens, UniProt P78545 1-371); conditions: protein: recombinant; tags: N-terminal GST; dsDNA, one strand shown
# T11 sequence: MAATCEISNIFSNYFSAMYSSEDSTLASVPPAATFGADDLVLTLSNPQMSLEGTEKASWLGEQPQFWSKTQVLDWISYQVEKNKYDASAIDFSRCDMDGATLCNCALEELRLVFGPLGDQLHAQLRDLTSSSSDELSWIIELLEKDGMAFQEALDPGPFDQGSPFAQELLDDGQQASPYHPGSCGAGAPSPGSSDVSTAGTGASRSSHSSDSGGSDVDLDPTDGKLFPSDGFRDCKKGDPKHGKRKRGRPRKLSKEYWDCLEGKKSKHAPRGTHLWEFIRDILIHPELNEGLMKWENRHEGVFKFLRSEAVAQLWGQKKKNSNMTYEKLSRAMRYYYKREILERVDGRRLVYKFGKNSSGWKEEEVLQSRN
# How it was run: as §1
# CRX = CRX (Homo sapiens, UniProt O43186 1-299); conditions: protein: recombinant; tags: N-terminal GST; dsDNA, one strand shown
# CRX, sequence (O43186 whole entry): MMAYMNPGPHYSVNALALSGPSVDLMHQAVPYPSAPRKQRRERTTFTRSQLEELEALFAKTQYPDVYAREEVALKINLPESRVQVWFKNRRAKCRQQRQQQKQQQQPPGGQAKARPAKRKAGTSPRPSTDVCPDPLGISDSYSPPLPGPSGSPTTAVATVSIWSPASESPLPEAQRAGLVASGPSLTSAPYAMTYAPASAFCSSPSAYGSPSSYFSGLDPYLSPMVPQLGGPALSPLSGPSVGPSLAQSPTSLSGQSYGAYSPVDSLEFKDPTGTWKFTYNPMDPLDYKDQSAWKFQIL
# How it was run: as §1
# ETV1 = ETV1 (Homo sapiens, UniProt P50549 1-477); conditions: protein: recombinant; tags: N-terminal GST; dsDNA, one strand shown
# ETV1, sequence (P50549 whole entry): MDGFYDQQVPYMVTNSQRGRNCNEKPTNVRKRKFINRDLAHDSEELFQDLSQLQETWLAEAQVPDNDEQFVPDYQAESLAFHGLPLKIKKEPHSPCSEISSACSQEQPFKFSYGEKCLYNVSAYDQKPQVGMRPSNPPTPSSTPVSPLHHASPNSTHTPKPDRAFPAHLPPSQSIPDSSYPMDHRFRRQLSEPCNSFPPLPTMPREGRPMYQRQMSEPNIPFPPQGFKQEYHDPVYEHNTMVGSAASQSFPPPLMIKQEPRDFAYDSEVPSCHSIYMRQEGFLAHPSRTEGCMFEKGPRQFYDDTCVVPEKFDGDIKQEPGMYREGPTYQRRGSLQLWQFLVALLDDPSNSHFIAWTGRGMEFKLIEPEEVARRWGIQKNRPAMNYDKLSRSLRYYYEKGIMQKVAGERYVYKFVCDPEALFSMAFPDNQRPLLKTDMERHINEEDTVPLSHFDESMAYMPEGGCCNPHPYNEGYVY
# How it was run: as §1
sequence,measurement,setting,value
TTTGCC,binding signal,FLI1,"1.42 fold enrichment (6-mer frequency, TF over GST control)"
same,binding signal,ELK1,"1.26 fold enrichment (6-mer frequency, TF over GST control)"
same,binding signal,GABPA,"1.2 fold enrichment (6-mer frequency, TF over GST control)"
same,binding signal,ERG,"1.26 fold enrichment (6-mer frequency, TF over GST control)"
same,binding signal,ELF1,"1.23 fold enrichment (6-mer frequency, TF over GST control)"
same,binding signal,EHF,"1.22 fold enrichment (6-mer frequency, TF over GST control)"
same,binding signal,SPI1,"1.23 fold enrichment (6-mer frequency, TF over GST control)"
same,binding signal,SPIB,"1.31 fold enrichment (6-mer frequency, TF over GST control)"
same,binding signal,ELK3,"1.21 fold enrichment (6-mer frequency, TF over GST control)"
same,binding signal,FEV,"1.26 fold enrichment (6-mer frequency, TF over GST control)"
same,binding signal,ETV5,"1.26 fold enrichment (6-mer frequency, TF over GST control)"
same,binding signal,HSF1,"1.24 fold enrichment (6-mer frequency, TF over GST control)"
same,binding signal,SPIC,"1.31 fold enrichment (6-mer frequency, TF over GST control)"
same,binding signal,ELF4,"1.29 fold enrichment (6-mer frequency, TF over GST control)"
same,binding signal,ELK4,"1.37 fold enrichment (6-mer frequency, TF over GST control)"
same,binding signal,ETV2,"1.29 fold enrichment (6-mer frequency, TF over GST control)"
same,binding signal,ELF3,"1.47 fold enrichment (6-mer frequency, TF over GST control)"
same,binding signal,CRX,"1.32 fold enrichment (6-mer frequency, TF over GST control)"
same,binding signal,ETV1,"1.33 fold enrichment (6-mer frequency, TF over GST control)"
